Test results reported in PubChem BioAssay AID2073 (Sanford-Burnham Center for Chemical Genomics, 2009).
Out of some 290,000 compounds screened, about 570 (0.2%) were called active. Not shown: some 1% with an inconclusive outcome. Rule as the data show it: active = inhibition mostly above about 51% (no sharp cut-off); inconclusive = no clear call, values can overlap the other calls; inactive = mostly below about 53%. Many of the other results were omitted from the sample, so actives are more common in it than they were.

Target: Voltage-dependent N-type calcium channel subunit alpha-1B (Homo sapiens) (UniProt Q00975)
Sequence (Q00975 whole entry, looked up): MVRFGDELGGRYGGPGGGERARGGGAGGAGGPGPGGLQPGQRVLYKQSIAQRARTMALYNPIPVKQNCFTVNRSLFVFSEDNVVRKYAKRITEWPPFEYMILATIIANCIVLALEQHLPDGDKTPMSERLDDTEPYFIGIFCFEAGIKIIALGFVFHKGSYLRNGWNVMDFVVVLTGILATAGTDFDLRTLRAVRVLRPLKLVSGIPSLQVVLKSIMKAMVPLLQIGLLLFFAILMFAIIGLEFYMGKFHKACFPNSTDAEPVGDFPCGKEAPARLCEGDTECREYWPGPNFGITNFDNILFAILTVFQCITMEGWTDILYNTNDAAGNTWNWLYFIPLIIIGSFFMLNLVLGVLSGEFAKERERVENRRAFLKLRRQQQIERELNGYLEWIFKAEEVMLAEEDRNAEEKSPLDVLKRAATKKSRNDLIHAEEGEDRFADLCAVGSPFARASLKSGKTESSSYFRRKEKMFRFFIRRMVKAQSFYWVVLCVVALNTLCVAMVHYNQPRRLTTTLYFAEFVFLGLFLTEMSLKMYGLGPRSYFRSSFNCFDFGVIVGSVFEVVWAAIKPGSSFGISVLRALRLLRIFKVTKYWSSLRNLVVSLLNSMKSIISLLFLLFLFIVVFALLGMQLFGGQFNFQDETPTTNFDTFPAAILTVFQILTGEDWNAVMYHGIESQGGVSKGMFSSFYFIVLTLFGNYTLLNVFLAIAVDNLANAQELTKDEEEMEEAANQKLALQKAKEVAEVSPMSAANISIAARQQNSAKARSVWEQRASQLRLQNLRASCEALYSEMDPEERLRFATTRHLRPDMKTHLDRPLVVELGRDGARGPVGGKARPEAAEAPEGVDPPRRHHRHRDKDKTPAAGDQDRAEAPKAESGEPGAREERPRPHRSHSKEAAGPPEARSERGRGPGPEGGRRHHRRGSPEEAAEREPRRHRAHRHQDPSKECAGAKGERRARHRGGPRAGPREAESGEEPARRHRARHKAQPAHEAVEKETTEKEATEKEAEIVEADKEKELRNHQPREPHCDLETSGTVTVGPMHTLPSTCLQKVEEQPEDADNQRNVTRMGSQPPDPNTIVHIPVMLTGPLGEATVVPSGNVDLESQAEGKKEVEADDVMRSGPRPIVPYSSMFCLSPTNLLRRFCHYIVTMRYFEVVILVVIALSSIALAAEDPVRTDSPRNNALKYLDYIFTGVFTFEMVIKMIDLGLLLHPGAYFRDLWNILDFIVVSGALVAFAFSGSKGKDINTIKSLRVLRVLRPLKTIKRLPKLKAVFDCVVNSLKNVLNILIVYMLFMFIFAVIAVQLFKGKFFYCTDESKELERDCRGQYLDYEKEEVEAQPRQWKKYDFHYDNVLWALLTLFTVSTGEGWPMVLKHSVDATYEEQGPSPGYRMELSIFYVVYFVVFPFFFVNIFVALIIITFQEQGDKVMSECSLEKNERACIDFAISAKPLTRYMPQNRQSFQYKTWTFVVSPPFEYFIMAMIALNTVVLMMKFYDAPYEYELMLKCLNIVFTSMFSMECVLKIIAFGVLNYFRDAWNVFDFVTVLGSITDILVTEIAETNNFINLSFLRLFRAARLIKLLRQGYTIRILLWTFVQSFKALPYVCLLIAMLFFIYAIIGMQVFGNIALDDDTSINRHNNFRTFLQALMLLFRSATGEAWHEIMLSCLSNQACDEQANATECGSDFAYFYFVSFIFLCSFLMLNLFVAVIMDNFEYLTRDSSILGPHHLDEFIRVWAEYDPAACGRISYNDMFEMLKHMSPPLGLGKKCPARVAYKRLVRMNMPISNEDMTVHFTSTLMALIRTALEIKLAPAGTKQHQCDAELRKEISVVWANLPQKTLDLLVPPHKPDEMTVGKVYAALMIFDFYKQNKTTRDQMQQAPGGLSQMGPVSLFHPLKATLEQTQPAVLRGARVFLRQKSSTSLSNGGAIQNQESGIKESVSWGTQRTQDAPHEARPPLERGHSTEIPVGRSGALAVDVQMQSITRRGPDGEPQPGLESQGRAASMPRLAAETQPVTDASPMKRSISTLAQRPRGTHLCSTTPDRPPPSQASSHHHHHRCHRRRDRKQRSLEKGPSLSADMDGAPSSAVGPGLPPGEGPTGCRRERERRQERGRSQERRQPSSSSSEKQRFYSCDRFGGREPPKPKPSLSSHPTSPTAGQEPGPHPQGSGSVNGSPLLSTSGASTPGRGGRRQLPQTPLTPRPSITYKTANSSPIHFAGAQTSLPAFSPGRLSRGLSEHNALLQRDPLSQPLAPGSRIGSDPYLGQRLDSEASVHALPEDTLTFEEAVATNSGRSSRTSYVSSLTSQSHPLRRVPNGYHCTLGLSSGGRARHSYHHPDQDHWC
Assay: disruptors of CaV2.2 binding to Mint1 – biochemical, HTRF (AID 2073)
Settings: HTRF protein-protein interaction, Mint1-CaV2.2, at 20 µM, stronger effect = higher value

| SMILES | inhibition | inhibition (measured here: average of repeat tests) [%] |
| --- | --- | --- |
| CC(/C=N/NC(=O)c1cc(-c2ccncc2)nc2ccccc12)=C\c1ccco1 | 43.6% (inactive) | – |
| Cc1ccc2[nH]c(=O)c(CNC(C)C)cc2c1 | 15.1% (inactive) | – |
| COc1ccc(C(=O)/C=C/C(=O)N(CC(=O)NC2CCCCC2)Cc2ccc(F)cc2)c(O)c1 | 37.7% (inactive) | – |
| Cc1nc(C)c(C(=O)OCC(=O)N2CCN(c3ccccc3)CC2)s1 | -4.9% (inactive) | – |
| CCOC(=O)C1CCCN(C(=O)c2ccc3nc(-c4ccc(OC)c(OC)c4)c(-c4ccc(OC)c(OC)c4)nc3c2)C1 (stereo not drawn) | 10.2% (inactive) | – |
| CCOC(=O)CNc1nc(Cl)nc(N2CCCCC2)n1 | 6.2% (inactive) | – |
| O=C(O)c1ccc(Cl)c2c1C1C=CCC1C(c1ccccn1)N2 (stereo not drawn) | 23.7% (inactive) | – |
| COc1ccc(Br)cc1C1CC(=O)N2CN(Cc3ccccc3)CSC2=C1C#N (stereo not drawn) | 93.2% (active) | – |
| CCc1nc(NCCN2CCOCC2)c(C#N)c2c1CCCC2 | 9.8% (inactive) | – |
| COC(=O)c1c(NC(=O)COC(=O)c2ccccc2O)sc2c1CCCCC2 | -3% (inactive) | – |
| Cc1nc2cc(NC(=O)N3CCN(c4ccccn4)CC3)ccc2o1 | 0% (inactive) | – |
| O=C(N/N=C/c1sc(N2CCOCC2)nc1-c1ccccc1)c1cccc(S(=O)(=O)N2CCOCC2)c1 | 21.2% (inactive) | – |
| O=[N+]([O-])c1ccc(N/N=C/c2sc(N3CCOCC3)nc2-c2ccccc2)c(S(=O)(=O)Nc2ccc(Cl)cc2)c1 | 67.1% (active) | – |
| COc1cccc(CC(Cc2nc3ccccc3[nH]2)c2nc3ccccc3[nH]2)c1 (stereo not drawn) | 4.4% (inactive) | – |
| COCCNC(=O)/C(C#N)=C/c1ccc(OCc2ccccc2)cc1 | -5.6% (inactive) | – |
| CNC(=O)c1c(C)[nH]c(=S)c(C#N)c1-c1ccco1 | -35.6% (inactive) | – |
| NNC(=O)c1cc(O)c(O)c(O)c1 | 63.1% (active) | – |
| Cc1nc2ccc(S(=O)(=O)NCC(=O)NCc3ccc4c(c3)OCO4)cc2s1 | 15.2% (inactive) | – |
| Cc1c(Cl)cccc1NC(=O)CCCN1C(=O)c2cccnc2C1=O | 3.3% (inactive) | – |
| COc1ccc(N2CSC3=C(C#N)C(c4ccc(OC)c(OC)c4)CC(=O)N3C2)c(OC)c1 (stereo not drawn) | 91.4% (active) | – |
| CCN(CC)CCNC(=O)c1ccc(NC(=O)COc2ccccc2F)cc1 | -0.2% (inactive) | – |
| CCc1ccccc1NC(=S)NC1CC2CCC(C1)N2Cc1ccc(F)cc1 (stereo not drawn) | -9.8% (inactive) | – |
| COC(=O)/C=C1/SC(=Nc2ccc(C)cc2C)NC1=O | 0.9% (inactive) | – |

| SMILES | inhibition | inhibition (measured here: average of repeat tests) [%] |
| --- | --- | --- |
| N#Cc1c(-c2ccco2)cc(-c2ccccc2)[nH]c1=O | 48.2% (inactive) | – |
| CN1CCN(c2c(F)cc3c(=O)c(C(=O)O)cn4c3c2OCN4C)CC1 | 33.2% (inactive) | – |
| Cc1[nH]n(-c2ccccc2)c(=S)c1C=Nc1ccc([N+](=O)[O-])cc1 | 67% (active) | – |
| Cn1c(N)c(C(=O)COC(=O)c2cc(-c3ccccc3)nc3ccccc23)c(=O)n(Cc2ccccc2)c1=O | 21.7% (inactive) | – |
| Cc1nnc(N/N=C\c2ccc(-c3ccccc3[N+](=O)[O-])o2)n1N | 45% (inactive) | – |
| CCCOc1cccc(C(=O)O)c1 | -5.1% (inactive) | – |
| CCn1c(SCC(=O)NNC(=O)c2ccc(C)cc2)nnc1C1CC1 | 7.6% (inactive) | – |
| Cc1cc(-c2cc(C(=O)O)c3ccccc3n2)c(C)s1 | 9.2% (inactive) | – |
| Cc1oc(-c2ccccc2F)nc1CS(=O)(=O)CC(=O)N1CCCCCC1 | -4.2% (inactive) | – |
| O=C(OCc1nnc(-c2ccc(Cl)cc2)o1)c1ccncc1 | 7.7% (inactive) | – |
| CCc1ccc(OCC(=O)NC(NC(=S)Nc2ccccc2C)C(Cl)(Cl)Cl)cc1 (stereo not drawn) | -12.1% (inactive) | – |
| COC(=O)Nc1nc2ccc(-c3n[nH]c(=O)c4ccccc34)cc2[nH]1 | -0.4% (inactive) | – |
| COc1ccccc1S(=O)(=O)Cc1ccc(C(=O)N2CCCC2)o1 | 0.3% (inactive) | – |
| O=C(O)c1cccnc1-c1ncccc1C(=O)O | -7.6% (inactive) | – |
| Cc1c(C#N)c(O)[nH]c(=O)c1N=Nc1ccc(S(N)(=O)=O)cc1 | 1.4% (inactive) | – |
| COc1ccc2[nH]c(=O)c(CN(Cc3ccco3)C(c3nnnn3Cc3ccccc3)C(C)C)cc2c1 (stereo not drawn) | 12.1% (inactive) | – |
| COc1ccc(-c2nnc(SCC(=O)NC(=O)NCc3ccccc3)o2)cc1 | 55.3% (active) | – |
| COc1ccc(Cl)cc1NC(=O)c1ccc2c(SCC(=O)O)c3c(nc2c1)CCCC3 | 12.3% (inactive) | – |
| O=[N+]([O-])c1ccc(O)c(C=Nc2cccc3ccccc23)c1 | -35.1% (inactive) | – |
| O=c1cc2oc3cc(O)c(O)cc3c(-c3ccccc3[N+](=O)[O-])c-2cc1O | 15.9% (inactive) | – |
| CCOC(=O)c1ccc(N2C(=O)c3n[nH]c(C)c3C2c2ccco2)cc1 (stereo not drawn) | -2.1% (inactive) | – |
| CC(=O)CC1(O)C(=O)Nc2ccccc21 (stereo not drawn) | 33.4% (inactive) | – |
| C/C(=N\NC(=O)c1ccccc1Cl)c1ccccn1 | 16.3% (inactive) | – |

| SMILES | inhibition | inhibition (measured here: average of repeat tests) [%] |
| --- | --- | --- |
| O=C(N/N=C/c1ccccc1)c1ccc(CN2C(=O)c3cccc4cccc2c34)cc1 | 36.4% (inactive) | – |
| Clc1ccc2nnnc(-c3ccccc3)c2c1 | 8.1% (inactive) | – |
| Cc1ccc(/C=C/C(=O)Nc2ccc(O)c3c(=O)cc(-c4ccccc4Cl)oc23)cc1 | 13% (inactive) | – |
| CCCOC(=O)/C(=C\C=C\c1ccccc1)NC(=O)c1ccccc1 | -6.3% (inactive) | – |
| Cc1cc2ccccn2c1C(=O)c1ccc(NN)c([N+](=O)[O-])c1 | 9.5% (inactive) | – |
| CCNc1nc(-c2cc(C)n(Cc3ccco3)c2C)cs1 | 71.4% (inactive) | -8.8 |
| Cc1cc(C)c2nc(-c3ccccn3)cc(C(=O)Nc3ccc(S(=O)(=O)Nc4cc(C)on4)cc3)c2c1 | 39.7% (inactive) | – |
| CCCCCCn1c(=O)[nH]c2nc3cc(N)c(C)cc3nc2c1=O | 4.4% (inactive) | – |
| Cc1ccc(-c2csc(C3=C(O)CN(NC(=O)c4ccc([N+](=O)[O-])cc4)C3=N)n2)cc1 | 25.8% (inactive) | – |
| COc1ccc(N=C2NC(=O)/C(=C/c3ccco3)S2)cc1 | -14.1% (inactive) | – |
| Cc1ccc(C(=O)NCCCN2CCOCC2)cc1Cl | 4.3% (inactive) | – |
| Cc1cc([N+](=O)[O-])c2c(c1C)C1C=CCC1C(c1ccccn1)N2 (stereo not drawn) | 42.9% (inactive) | – |
| COC(=O)c1sccc1NC(=O)c1ccc(C(C)C)cc1 | 1% (inactive) | – |
| COc1cc(/C=N/n2cnnc2)ccc1OC(=O)c1ccco1 | 1.6% (inactive) | – |
| CCCCP(=O)(CCCC)Cc1ccccc1 | -0.8% (inactive) | – |
| COc1ccccc1-c1cc(C(=O)Nc2cc(C)n(Cc3ccc(Cl)cc3)n2)no1 | 7.9% (inactive) | – |
| CC1=CCC2C(=O)N(c3ccc(C)cc3)C(=O)C2C1 (stereo not drawn) | 6.6% (inactive) | – |
| CCCCc1ccc(-c2csc(/C(C#N)=C/c3ccc(C)o3)n2)cc1 | 16.8% (inactive) | – |
| Cc1[nH]n(-c2ccccc2)c(=O)c1C=Nc1ccc(S(N)(=O)=O)cc1 | 0.1% (inactive) | – |
| Cc1[nH]c2ccccc2c1/C=N/Nc1nncn1N | -14.7% (inactive) | – |
| COc1ccc(S(=O)(=O)N2c3cc(C)ccc3OCC2C(C)(C)C)cc1 (stereo not drawn) | -0.4% (inactive) | – |
| CCCCc1ccc(-c2csc(/C(C#N)=C\c3ccco3)n2)cc1 | 57.8% (active) | – |
| CN1CCN(C(=O)CN(c2cc(C(F)(F)F)ccc2Cl)S(C)(=O)=O)CC1 | -10.8% (inactive) | – |

| SMILES | inhibition | inhibition (measured here: average of repeat tests) [%] |
| --- | --- | --- |
| Brc1ccc(/C=C/C=N/Nc2nc3ccccc3s2)cc1 | 5.3% (inactive) | – |
| CC(C)Oc1cccc(C(=O)C2CCCN(C(=O)c3ccsc3)C2)c1 (stereo not drawn) | -8.4% (inactive) | – |
| COc1ccc(Nc2nc(-c3c(C)nc4ncccn34)cs2)cc1 | 55.6% (active) | – |
| O=C(CC1NCCNC1=O)Nc1cccc([N+](=O)[O-])c1 (stereo not drawn) | -6.8% (inactive) | – |
| CCOc1ccc(NC(=S)Nc2cccc3cnccc23)cc1 | 27% (inactive) | – |
| O=C(Nc1ccc(-c2nc3ccccc3o2)cc1)c1ccc2c(c1)OCO2 | 66.2% (active) | – |
| O=C(COC(=O)CCC(=O)c1cccs1)NCc1ccco1 | 57.8% (active) | – |
| CCNC(=O)COC(=O)c1ccc(-n2nc(C)cc2C)cc1 | 5.8% (inactive) | – |
| COc1ccc(/C=C/C(=O)N/C(=C\c2ccco2)C(=O)NCCc2nc3ccccc3[nH]2)cc1 | 4.5% (inactive) | – |
| O=C(c1ccccc1)c1ccc2nc(-c3ccco3)c(-c3ccco3)nc2c1 | 76.5% (active) | – |
| CCc1cccc(C)c1NC(=O)CSc1nc2ccc(N3C(=O)c4ccccc4C3=O)cc2s1 | 17.8% (inactive) | – |
| Cn1cc([N+](=O)[O-])c(C(=O)NCc2ccco2)n1 | -1.5% (inactive) | – |
| O=C(O)c1cc(C(=O)O)cc(-c2ccc(/C=c3/sc4nc5ccccc5n4c3=O)o2)c1 | 67% (active) | – |
| COc1cc(CNc2ccc3[nH]c(=O)[nH]c3c2)cc(Cl)c1OCC(=O)NC(C)(C)C | 51.8% (active) | – |
| COc1cc(C2CC(=O)Nc3n[nH]c(-c4ccccc4)c32)cc(OC)c1OC (stereo not drawn) | 8.3% (inactive) | – |
| O=S(=O)(c1ccc(-c2csc(Nc3ccc(Br)cc3)n2)cc1)N1CCCC1 | -7.1% (inactive) | – |
| CCC(=O)Nc1ccc(C(=O)CSc2nc3ccccc3[nH]2)cc1 | 54.5% (active) | – |
| CCN(CC)C(=O)C(=O)Nc1ccc(OC)c(Cl)c1 | 1.5% (inactive) | – |
| CCOC(=O)c1cc2c(N)c(C(=O)c3cc(C#N)c(SC)nc3C)sc2nc1C | 8.2% (inactive) | – |
| CNC(=O)CCn1nc(-c2ccc(C)cc2)c2ccccc2c1=O | -2.1% (inactive) | – |
| O=C(COC(=O)/C=C/c1ccco1)NCc1ccccc1 | 13.7% (inactive) | – |
| COc1ccc(C(NC(=O)CC(C)C)c2c(O)ccc3ccccc23)cc1 (stereo not drawn) | 15.2% (inactive) | – |
| NC(=O)COC(=O)c1cc(-c2ccco2)nc2ccccc12 | 14.1% (inactive) | – |
